# Numbering of substitutions follows the chain as printed.
# What was measured:
# Experiment in all cases: PBM; 200 nM protein, PBS
# Details in all cases: dsDNA, one strand shown
# CRX [1] = target: CRX (Homo sapiens, UniProt O43186 26-111)
# CRX [2] = target: CRX (Homo sapiens, UniProt O43186 26-111, E42D)
# CRX [3] = target: CRX (Homo sapiens, UniProt O43186 26-111, R41L)
# VENTX [4] = target: T1, VENTX (Homo sapiens, UniProt O95231 78-163, R121Q)
# T1 sequence: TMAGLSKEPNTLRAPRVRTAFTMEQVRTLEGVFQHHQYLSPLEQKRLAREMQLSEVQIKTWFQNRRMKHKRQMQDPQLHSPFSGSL
# VENTX [5] = target: T2, VENTX (Homo sapiens, UniProt O95231 78-163)
# T2 sequence: T1 sequence with Q44R
# VENTX [6] = target: T3, VENTX (Homo sapiens, UniProt O95231 78-163, Y115F)
# T3 sequence: T1 sequence with Y38F, Q44R
# SIX6 [7] = target: T4, SIX6 (Homo sapiens, UniProt O95475 114-200, L167I)
# T4 sequence: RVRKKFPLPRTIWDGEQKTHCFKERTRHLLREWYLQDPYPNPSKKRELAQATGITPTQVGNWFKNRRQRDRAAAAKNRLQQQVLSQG
# SIX6 [8] = target: T5, SIX6 (Homo sapiens, UniProt O95475 114-200, L143V)
# T5 sequence: T4 sequence with L30V, I54L
# SIX6 [9] = target: T6, SIX6 (Homo sapiens, UniProt O95475 114-200, H141N)
# T6 sequence: T4 sequence with H28N, I54L
# SIX6 [10] = target: T7, SIX6 (Homo sapiens, UniProt O95475 114-200, T165P)
# T7 sequence: T4 sequence with T52P, I54L
# SIX6 [11] = target: T8, SIX6 (Homo sapiens, UniProt O95475 114-200, L167M)
# T8 sequence: T4 sequence with I54M
# SIX6 [12] = target: T9, SIX6 (Homo sapiens, UniProt O95475 114-200, L143M)
# T9 sequence: T4 sequence with L30M, I54L
# SIX6 [13] = target: T10, SIX6 (Homo sapiens, UniProt O95475 114-200, L143I)
# T10 sequence: T4 sequence with L30I, I54L
# SIX6 [14] = target: T11, SIX6 (Homo sapiens, UniProt O95475 114-200, T165G)
# T11 sequence: T4 sequence with T52G, I54L
# SIX6 [15] = target: T12, SIX6 (Homo sapiens, UniProt O95475 114-200, T139Q)
# T12 sequence: T4 sequence with T26Q, I54L
# SIX6 [16] = target: T13, SIX6 (Homo sapiens, UniProt O95475 114-200, T165A)
# T13 sequence: T4 sequence with T52A, I54L
# SIX6 [17] = target: T14, SIX6 (Homo sapiens, UniProt O95475 114-200, L167V)
# T14 sequence: T4 sequence with I54V
# SIX6 [18] = target: T15, SIX6 (Homo sapiens, UniProt O95475 114-200)
# T15 sequence: T4 sequence with I54L
# SIX6 [19] = target: T16, SIX6 (Homo sapiens, UniProt O95475 114-200, T165I)
# T16 sequence: T4 sequence with T52I, I54L
# HOXA4 [20] = target: HOXA4 (Homo sapiens, UniProt Q00056 201-287, W262R)
# Chain of HOXA4 (Homo sapiens, UniProt Q00056 201-287, W262R) (Q00056 201-287 W262R): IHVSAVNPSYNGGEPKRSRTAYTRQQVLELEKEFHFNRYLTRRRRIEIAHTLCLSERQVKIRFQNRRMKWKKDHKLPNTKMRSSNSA
# HOXA4 [21] = target: HOXA4 (Homo sapiens, UniProt Q00056 201-287, R217L)
# Chain of HOXA4 (Homo sapiens, UniProt Q00056 201-287, R217L) (Q00056 201-287 R217L): as the sequence (Q00056 201-287 W262R) above, with R17L, R62W counted along it
# HOXA4 [22] = target: HOXA4 (Homo sapiens, UniProt Q00056 201-287)
# Chain of HOXA4 (Homo sapiens, UniProt Q00056 201-287) (Q00056 201-287): as the sequence (Q00056 201-287 W262R) above, with R62W counted along it
# HOXA4 [23] = target: HOXA4 (Homo sapiens, UniProt Q00056 201-287, W262F)
# Chain of HOXA4 (Homo sapiens, UniProt Q00056 201-287, W262F) (Q00056 201-287 W262F): as the sequence (Q00056 201-287 W262R) above, with R62F counted along it
# HOXC9 [24] = target: HOXC9 (Homo sapiens, UniProt P31274 178-260, K195R)
# Chain of HOXC9 (Homo sapiens, UniProt P31274 178-260, K195R) (P31274 178-260 K195R): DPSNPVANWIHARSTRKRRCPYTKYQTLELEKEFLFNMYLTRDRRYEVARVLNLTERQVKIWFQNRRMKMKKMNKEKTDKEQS
# HOXC9 [25] = target: HOXC9 (Homo sapiens, UniProt P31274 178-260)
# Chain of HOXC9 (Homo sapiens, UniProt P31274 178-260) (P31274 178-260): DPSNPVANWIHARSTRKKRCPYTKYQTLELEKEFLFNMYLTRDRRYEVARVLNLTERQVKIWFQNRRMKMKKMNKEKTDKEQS
# MSX2 [26] = target: MSX2 (Homo sapiens, UniProt P35548 130-214, R199I)
# Chain of MSX2 (Homo sapiens, UniProt P35548 130-214, R199I) (P35548 130-214 R199I): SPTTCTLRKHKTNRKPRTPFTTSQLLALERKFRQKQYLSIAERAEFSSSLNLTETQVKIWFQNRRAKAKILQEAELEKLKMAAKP
# HOXC9 [27] = target: HOXC9 (Homo sapiens, UniProt P31274 178-260, R193K)
# Chain of HOXC9 (Homo sapiens, UniProt P31274 178-260, R193K) (P31274 178-260 R193K): as the sequence (P31274 178-260) above, with R16K counted along it
# MSX2 [28] = target: MSX2 (Homo sapiens, UniProt P35548 130-214)
# Chain of MSX2 (Homo sapiens, UniProt P35548 130-214) (P35548 130-214): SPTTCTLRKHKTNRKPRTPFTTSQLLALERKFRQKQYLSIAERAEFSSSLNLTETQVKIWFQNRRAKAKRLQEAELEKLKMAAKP
# HOXC9 [29] = target: HOXC9 (Homo sapiens, UniProt P31274 178-260, R222W)
# Chain of HOXC9 (Homo sapiens, UniProt P31274 178-260, R222W) (P31274 178-260 R222W): as the sequence (P31274 178-260) above, with R45W counted along it
# MSX2 [30] = target: MSX2 (Homo sapiens, UniProt P35548 130-214, F161Y)
# Chain of MSX2 (Homo sapiens, UniProt P35548 130-214, F161Y) (P35548 130-214 F161Y): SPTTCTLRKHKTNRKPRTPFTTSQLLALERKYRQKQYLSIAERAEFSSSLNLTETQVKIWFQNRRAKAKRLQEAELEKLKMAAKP
# NKX2-6 = target: T17, NKX2-6 (Homo sapiens, UniProt A6NCS4 118-204, R150C)
# T17 sequence: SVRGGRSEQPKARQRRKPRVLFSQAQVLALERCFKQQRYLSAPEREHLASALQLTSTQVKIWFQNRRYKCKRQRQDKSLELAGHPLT
# ALX1 [31] = target: ALX1 (Homo sapiens, UniProt Q15699 118-204, L144V)
# Chain of ALX1 (Homo sapiens, UniProt Q15699 118-204, L144V) (Q15699 118-204 L144V): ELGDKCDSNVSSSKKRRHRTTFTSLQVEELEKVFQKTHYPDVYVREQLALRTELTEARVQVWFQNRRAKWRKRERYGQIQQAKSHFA
# ALX1 [32] = target: ALX1 (Homo sapiens, UniProt Q15699 118-204, L144R)
# Chain of ALX1 (Homo sapiens, UniProt Q15699 118-204, L144R) (Q15699 118-204 L144R): as the sequence (Q15699 118-204 L144V) above, with V27R counted along it
# ALX1 [33] = target: ALX1 (Homo sapiens, UniProt Q15699 118-204)
# Chain of ALX1 (Homo sapiens, UniProt Q15699 118-204) (Q15699 118-204): as the sequence (Q15699 118-204 L144V) above, with V27L counted along it
# HOXD13 [34] = target: HOXD13 (Homo sapiens, UniProt P35453 263-343, T313R)
# Chain of HOXD13 (Homo sapiens, UniProt P35453 263-343, T313R) (P35453 263-343 T313R): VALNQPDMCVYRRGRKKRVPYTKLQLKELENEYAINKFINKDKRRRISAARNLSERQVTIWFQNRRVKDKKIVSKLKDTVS
# HOXD13 [35] = target: HOXD13 (Homo sapiens, UniProt P35453 263-343)
# Chain of HOXD13 (Homo sapiens, UniProt P35453 263-343) (P35453 263-343): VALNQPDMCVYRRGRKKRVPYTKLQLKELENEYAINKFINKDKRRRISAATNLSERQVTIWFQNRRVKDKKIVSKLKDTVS
# HOXD13 [36] = target: HOXD13 (Homo sapiens, UniProt P35453 263-343, T313A)
# Chain of HOXD13 (Homo sapiens, UniProt P35453 263-343, T313A) (P35453 263-343 T313A): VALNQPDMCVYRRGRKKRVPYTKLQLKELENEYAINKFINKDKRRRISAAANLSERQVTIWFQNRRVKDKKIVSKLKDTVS
# NKX2-5 = NKX2-5 (Homo sapiens, UniProt P52952 125-210)
# Chain of NKX2-5 (P52952 125-210): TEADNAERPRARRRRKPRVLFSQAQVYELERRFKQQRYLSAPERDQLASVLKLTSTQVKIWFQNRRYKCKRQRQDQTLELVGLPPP
# HOXB6 = HOXB6 (Homo sapiens, UniProt P17509 132-218)
# Chain of HOXB6 (P17509 132-218): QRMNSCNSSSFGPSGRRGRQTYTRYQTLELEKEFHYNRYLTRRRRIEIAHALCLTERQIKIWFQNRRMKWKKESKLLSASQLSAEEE
# NKX2-4 [37] = target: T18, NKX2-4 (Homo sapiens, UniProt Q9H2Z4 175-261, P217L)
# T18 sequence: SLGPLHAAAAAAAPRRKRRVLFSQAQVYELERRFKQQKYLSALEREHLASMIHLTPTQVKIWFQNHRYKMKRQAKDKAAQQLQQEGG
# NKX2-4 [38] = target: T19, NKX2-4 (Homo sapiens, UniProt Q9H2Z4 175-261, T231S)
# T19 sequence: T18 sequence with L43P, T57S
# NKX2-4 [39] = target: T20, NKX2-4 (Homo sapiens, UniProt Q9H2Z4 175-261)
# T20 sequence: T18 sequence with L43P
# HOXA2 [40] = target: HOXA2 (Homo sapiens, UniProt O43364 129-215, R185T)
# Chain of HOXA2 (Homo sapiens, UniProt O43364 129-215, R185T) (O43364 129-215 R185T): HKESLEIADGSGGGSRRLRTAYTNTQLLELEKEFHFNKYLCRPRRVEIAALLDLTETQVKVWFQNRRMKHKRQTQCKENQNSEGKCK
# HOXA2 [41] = target: HOXA2 (Homo sapiens, UniProt O43364 129-215, R185K)
# Chain of HOXA2 (Homo sapiens, UniProt O43364 129-215, R185K) (O43364 129-215 R185K): as the sequence (O43364 129-215 R185T) above, with T57K counted along it
# NKX2-4 [42] = target: T21, NKX2-4 (Homo sapiens, UniProt Q9H2Z4 175-261, R246Q)
# T21 sequence: T18 sequence with L43P, R72Q
# HOXA2 [43] = target: HOXA2 (Homo sapiens, UniProt O43364 129-215, Y150S)
# Chain of HOXA2 (Homo sapiens, UniProt O43364 129-215, Y150S) (O43364 129-215 Y150S): as the sequence (O43364 129-215 R185T) above, with Y22S, T57R counted along it
# HOXA2 [44] = target: HOXA2 (Homo sapiens, UniProt O43364 129-215)
# Chain of HOXA2 (Homo sapiens, UniProt O43364 129-215) (O43364 129-215): as the sequence (O43364 129-215 R185T) above, with T57R counted along it
# Chain of CRX (Homo sapiens, UniProt O43186 26-111, E42D) (O43186 26-111 E42D): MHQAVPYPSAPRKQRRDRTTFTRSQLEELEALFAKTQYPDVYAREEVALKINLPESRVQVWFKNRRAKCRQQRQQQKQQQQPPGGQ
# Chain of CRX (Homo sapiens, UniProt O43186 26-111, R41L) (O43186 26-111 R41L): as the sequence (O43186 26-111 E42D) above, with R16L, D17E counted along it
# Chain of CRX (Homo sapiens, UniProt O43186 26-111) (O43186 26-111): as the sequence (O43186 26-111 E42D) above, with D17E counted along it
sequence,measurement,setting,value
ACTGCTGG,binding signal,CRX [1],"8.37 upbm affinity estimate (log intensity, higher = more binding, comparable within an allelic series)"
same,binding signal,CRX [2],"8.49 upbm affinity estimate (log intensity, higher = more binding, comparable within an allelic series)"
same,binding signal,CRX [3],"8.37 upbm affinity estimate (log intensity, higher = more binding, comparable within an allelic series)"
CGGGACCC,binding signal,CRX [1],"8.17 upbm affinity estimate (log intensity, higher = more binding, comparable within an allelic series)"
same,binding signal,CRX [2],"8.21 upbm affinity estimate (log intensity, higher = more binding, comparable within an allelic series)"
same,binding signal,CRX [3],"8.21 upbm affinity estimate (log intensity, higher = more binding, comparable within an allelic series)"
AAGATTAT,binding signal,CRX [1],"12.9 upbm affinity estimate (log intensity, higher = more binding, comparable within an allelic series)"
same,binding signal,CRX [2],"12.8 upbm affinity estimate (log intensity, higher = more binding, comparable within an allelic series)"
same,binding signal,CRX [3],"12.8 upbm affinity estimate (log intensity, higher = more binding, comparable within an allelic series)"
CTTGCTAC,binding signal,CRX [1],"8.21 upbm affinity estimate (log intensity, higher = more binding, comparable within an allelic series)"
same,binding signal,CRX [2],"8.34 upbm affinity estimate (log intensity, higher = more binding, comparable within an allelic series)"
same,binding signal,CRX [3],"8.28 upbm affinity estimate (log intensity, higher = more binding, comparable within an allelic series)"
CACCGCGG,binding signal,VENTX [4],"8.21 upbm affinity estimate (log intensity, higher = more binding, comparable within an allelic series)"
same,binding signal,VENTX [5],"8.03 upbm affinity estimate (log intensity, higher = more binding, comparable within an allelic series)"
same,binding signal,VENTX [6],"8.12 upbm affinity estimate (log intensity, higher = more binding, comparable within an allelic series)"
CCCTGCGC,binding signal,SIX6 [7],"8.93 upbm affinity estimate (log intensity, higher = more binding, comparable within an allelic series)"
same,binding signal,SIX6 [8],"8.85 upbm affinity estimate (log intensity, higher = more binding, comparable within an allelic series)"
same,binding signal,SIX6 [9],"8.92 upbm affinity estimate (log intensity, higher = more binding, comparable within an allelic series)"
same,binding signal,SIX6 [10],"8.96 upbm affinity estimate (log intensity, higher = more binding, comparable within an allelic series)"
same,binding signal,SIX6 [11],"8.94 upbm affinity estimate (log intensity, higher = more binding, comparable within an allelic series)"
same,binding signal,SIX6 [12],"8.96 upbm affinity estimate (log intensity, higher = more binding, comparable within an allelic series)"
same,binding signal,SIX6 [13],"8.9 upbm affinity estimate (log intensity, higher = more binding, comparable within an allelic series)"
same,binding signal,SIX6 [14],"8.89 upbm affinity estimate (log intensity, higher = more binding, comparable within an allelic series)"
same,binding signal,SIX6 [15],"8.98 upbm affinity estimate (log intensity, higher = more binding, comparable within an allelic series)"
same,binding signal,SIX6 [16],"8.88 upbm affinity estimate (log intensity, higher = more binding, comparable within an allelic series)"
same,binding signal,SIX6 [17],"9 upbm affinity estimate (log intensity, higher = more binding, comparable within an allelic series)"
same,binding signal,SIX6 [18],"8.86 upbm affinity estimate (log intensity, higher = more binding, comparable within an allelic series)"
same,binding signal,SIX6 [19],"8.88 upbm affinity estimate (log intensity, higher = more binding, comparable within an allelic series)"
CAGTCCCG,binding signal,HOXA4 [20],"9.96 upbm affinity estimate (log intensity, higher = more binding, comparable within an allelic series)"
same,binding signal,HOXA4 [21],"9.95 upbm affinity estimate (log intensity, higher = more binding, comparable within an allelic series)"
same,binding signal,HOXA4 [22],"9.91 upbm affinity estimate (log intensity, higher = more binding, comparable within an allelic series)"
same,binding signal,HOXA4 [23],"10 upbm affinity estimate (log intensity, higher = more binding, comparable within an allelic series)"
GCGACCGC,binding signal,HOXA4 [20],"9.61 upbm affinity estimate (log intensity, higher = more binding, comparable within an allelic series)"
same,binding signal,HOXC9 [24],"9.65 upbm affinity estimate (log intensity, higher = more binding, comparable within an allelic series)"
same,binding signal,HOXA4 [21],"9.65 upbm affinity estimate (log intensity, higher = more binding, comparable within an allelic series)"
same,binding signal,HOXC9 [25],"9.71 upbm affinity estimate (log intensity, higher = more binding, comparable within an allelic series)"
same,binding signal,MSX2 [26],"9.49 upbm affinity estimate (log intensity, higher = more binding, comparable within an allelic series)"
same,binding signal,HOXC9 [27],"9.6 upbm affinity estimate (log intensity, higher = more binding, comparable within an allelic series)"
same,binding signal,HOXA4 [22],"9.86 upbm affinity estimate (log intensity, higher = more binding, comparable within an allelic series)"
same,binding signal,MSX2 [28],"9.38 upbm affinity estimate (log intensity, higher = more binding, comparable within an allelic series)"
same,binding signal,HOXC9 [29],"9.64 upbm affinity estimate (log intensity, higher = more binding, comparable within an allelic series)"
same,binding signal,MSX2 [30],"9.56 upbm affinity estimate (log intensity, higher = more binding, comparable within an allelic series)"
same,binding signal,HOXA4 [23],"9.79 upbm affinity estimate (log intensity, higher = more binding, comparable within an allelic series)"
GCTGCCGA,binding signal,HOXC9 [24],"9.65 upbm affinity estimate (log intensity, higher = more binding, comparable within an allelic series)"
same,binding signal,NKX2-6,"9.17 upbm affinity estimate (log intensity, higher = more binding, comparable within an allelic series)"
same,binding signal,HOXC9 [25],"9.69 upbm affinity estimate (log intensity, higher = more binding, comparable within an allelic series)"
same,binding signal,ALX1 [31],"6.5 upbm affinity estimate (log intensity, higher = more binding, comparable within an allelic series)"
same,binding signal,HOXC9 [27],"9.57 upbm affinity estimate (log intensity, higher = more binding, comparable within an allelic series)"
same,binding signal,ALX1 [32],"6.4 upbm affinity estimate (log intensity, higher = more binding, comparable within an allelic series)"
same,binding signal,HOXC9 [29],"9.8 upbm affinity estimate (log intensity, higher = more binding, comparable within an allelic series)"
same,binding signal,ALX1 [33],"6.43 upbm affinity estimate (log intensity, higher = more binding, comparable within an allelic series)"
GCGCCGCC,binding signal,HOXD13 [34],"9.49 upbm affinity estimate (log intensity, higher = more binding, comparable within an allelic series)"
same,binding signal,HOXD13 [35],"9.76 upbm affinity estimate (log intensity, higher = more binding, comparable within an allelic series)"
same,binding signal,HOXD13 [36],"9.79 upbm affinity estimate (log intensity, higher = more binding, comparable within an allelic series)"
GGTGCTTA,binding signal,NKX2-5,"10.4 upbm affinity estimate (log intensity, higher = more binding, comparable within an allelic series)"
ATAATATC,binding signal,HOXB6,"10.8 upbm affinity estimate (log intensity, higher = more binding, comparable within an allelic series)"
GCGTGCCC,binding signal,NKX2-4 [37],"9.72 upbm affinity estimate (log intensity, higher = more binding, comparable within an allelic series)"
same,binding signal,NKX2-4 [38],"9.7 upbm affinity estimate (log intensity, higher = more binding, comparable within an allelic series)"
same,binding signal,NKX2-4 [39],"9.77 upbm affinity estimate (log intensity, higher = more binding, comparable within an allelic series)"
same,binding signal,HOXA2 [40],"7.23 upbm affinity estimate (log intensity, higher = more binding, comparable within an allelic series)"
same,binding signal,HOXA2 [41],"10.3 upbm affinity estimate (log intensity, higher = more binding, comparable within an allelic series)"
same,binding signal,NKX2-4 [42],"9.73 upbm affinity estimate (log intensity, higher = more binding, comparable within an allelic series)"
same,binding signal,HOXA2 [43],"10.3 upbm affinity estimate (log intensity, higher = more binding, comparable within an allelic series)"
same,binding signal,HOXA2 [44],"7.4 upbm affinity estimate (log intensity, higher = more binding, comparable within an allelic series)"

# From publication PMC11006913
